Test [1] can be described thus: NCI Yeast Anticancer Drug Screen. Data for the rad50 strain (AID 155).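 Further: 0% = growth of vehicle-only cultures of the same strain.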 As to conditions: S. cerevisiae rad50 strain growth inhibition, hits give high values. A digest of the protocol: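 Inhibition values express reduced yeast growth in compound-treated cultures relative to vehicle-treated controls.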
Test [2] can be described thus: NCI Yeast Anticancer Drug Screen. Data for the mec2-1 strain (AID 157). Particulars: S. cerevisiae mec2-1 strain, hits give high values. Summed up:
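Cells of the genetically defined mec2-1 yeast strain are incubated with test compound. Inhibition of growth is calculated against vehicle-treated controls.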

A short description of test [3]: NCI Yeast Anticancer Drug Screen. Data for the sgs1 mgt1 strain (AID 161).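 Further: 0% = growth of cultures given vehicle only.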 Particulars: S. cerevisiae sgs1 mgt1 strain, hits give high values. A digest of the protocol: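 Read-out: growth inhibition vs vehicle controls. Cells: mutant yeast strain deficient in DNA damage repair.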
A short description of test [4]: NCI Yeast Anticancer Drug Screen. Data for the cln2 rad14 strain (AID 165).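 Further: 0% = growth equal to vehicle treated cultures.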 Particulars: S. cerevisiae cln2 rad14 strain, hits give high values. A digest of the protocol:
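The screen exposed genetically defined yeast (cln2 rad14) to test compounds and scored growth inhibition relative to vehicle-treated controls.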

Test [5] is described as follows: NCI Yeast Anticancer Drug Screen. Data for the bub3 strain (AID 167). As to conditions: S. cerevisiae bub3 mutant strain, hits give high values. Summed up: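 Steps: expose the mutant yeast strain to compound; grow alongside vehicle-treated cultures; measure growth; express inhibition against the vehicle cultures.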
A short description of test [6]: NCI Yeast Anticancer Drug Screen. Data for the mlh1 rad18 strain (AID 175). Particulars: S. cerevisiae mlh1 rad18 strain growth inhibition, hits give high values. Summed up: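 Compound-treated yeast growth, normalised to vehicle controls. Strain bears defined DNA repair mutations.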
The mark [7] stands for this setting: at 5.0 µM (retest, dose inferred, filed as 0.5).
Setting [8] is: at 50.0 µM (retest, dose inferred, filed as 5.0).

Structures are written as SMILES. Compounds without any hit were thinned out: in the full panel of roughly 79,000, 15% have a hit. Unmarked numbers belong to inactive results. The source made the active and inactive calls. No stated cut-off is given here; in the data, active means growth inhibition above about 70%; inactive means the rest.

On to `CN(C)c1nc(N(C)C)nc([N+](C)(C)C)n1`, for which the growth inhibition is 1% in test [1] (setting [7]); -1% in test [1] (setting [8]); 98.5% (active) in test [1] (at 50.0 µM); -3% in test [2] (setting [7]); 1% in test [2] (setting [8]); 98% (active) in test [2] (at 50.0 µM). In addition, the growth inhibition in test [3] (setting [7]) was -1%; in test [3] (setting [8]), -4%; in test [3] (at 50.0 µM), 99.1% (active); in test [4] (setting [7]) it was -3%; in test [4] (setting [8]), -1%; in test [4] (at 50.0 µM) it was 96.5% (active). In addition, the growth inhibition is 0% in test [5] (setting [7]); -5% in test [5] (setting [8]); 98% (active) in test [5] (at 50.0 µM); -5% in test [6] (setting [7]); -7% in test [6] (setting [8]); 98.7% (active) in test [6] (at 50.0 µM).
Consider `COc1c(O)cc2c(c1O)C(=O)C1=C(CCCC1)C2=O`, for which the growth inhibition is -4% in test [1] (setting [7]); 63% in test [1] (setting [8]); 47.1% in test [1] (at 50.0 µM); 2% in test [2] (setting [7]); 49% in test [2] (setting [8]); 22.2% in test [2] (at 50.0 µM). In addition, the growth inhibition in test [3] (setting [7]) is 4%; in test [3] (setting [8]), 88% (active); in test [3] (at 50.0 µM) it was 62.1%; in test [4] (setting [7]), -5%; in test [4] (setting [8]) it was 22%; in test [4] (at 50.0 µM), 38.9%. For the same compound, the growth inhibition in test [5] (setting [7]) is 11%; in test [5] (setting [8]), 80% (active); in test [5] (at 50.0 µM), 65%; in test [6] (setting [7]), 2%; in test [6] (setting [8]), 70% (active); in test [6] (at 50.0 µM), 21.3%.
Regarding `NCCNCCNCc1c2ccccc2c(CNCCNCCN)c2ccccc12`, the growth inhibition was 13% in test [1] (setting [7]); 13% in test [1] (setting [8]); 36.2% in test [1] (at 50.0 µM); -3% in test [2] (setting [7]); -3% in test [2] (setting [8]); 90.9% (active) in test [2] (at 50.0 µM). Moreover, the growth inhibition in test [3] (setting [7]) was 0%; in test [3] (setting [8]), 0%; in test [3] (at 50.0 µM) it was 90.9% (active); in test [4] (setting [7]), 5%; in test [4] (setting [8]), 5%; in test [4] (at 50.0 µM), 89.7% (active). For the same compound, the growth inhibition in test [5] (setting [7]) was 7%; in test [5] (setting [8]), 7%; in test [5] (at 50.0 µM), 43.8%; in test [6] (setting [7]), 17%; in test [6] (setting [8]), 17%; in test [6] (at 50.0 µM), 90.8% (active).
With `Cc1c(N=Nc2ccccc2Cl)c(-c2ccccc2)nn1C(=S)S`, the growth inhibition in test [1] (setting [7]) was 16%; in test [1] (setting [8]) it was 90% (active); in test [1] (at 50.0 µM) it was 96.2% (active); in test [2] (setting [7]), -1%; in test [2] (setting [8]), 91% (active); in test [2] (at 50.0 µM), 98.2% (active). The growth inhibition in test [3] (setting [7]) is 4%; in test [3] (setting [8]), 95% (active); in test [3] (at 50.0 µM), 97.8% (active); in test [4] (setting [7]), -2%; in test [4] (setting [8]), 92% (active); in test [4] (at 50.0 µM), 97.3% (active). In addition, the growth inhibition was -3% in test [5] (setting [7]); 85% (active) in test [5] (setting [8]); 97.3% (active) in test [5] (at 50.0 µM); -2% in test [6] (setting [7]); 93% (active) in test [6] (setting [8]); 97.8% (active) in test [6] (at 50.0 µM).
On to `CCCCCCCCCCC[N+]1(Cc2ccccc2)CC2CCN(Cc3ccccc3)CC2C1` (configuration not stated), for which the growth inhibition is 97% (active) in test [1] (setting [7]); 100% (active) in test [1] (setting [8]); 99.5% (active) in test [1] (at 50.0 µM); 73% (active) in test [2] (setting [7]); 100% (active) in test [2] (setting [8]); 99.3% (active) in test [2] (at 50.0 µM). In addition, the growth inhibition in test [3] (setting [7]) is 54%; in test [3] (setting [8]) it was 99% (active); in test [3] (at 50.0 µM) it was 99.6% (active); in test [4] (setting [7]), 95% (active); in test [4] (setting [8]), 99% (active); in test [4] (at 50.0 µM) it was 99.4% (active). For the same compound, the growth inhibition in test [5] (setting [7]) is 99% (active); in test [5] (setting [8]) it was 99% (active); in test [5] (at 50.0 µM) it was 99.5% (active); in test [6] (setting [7]), 97% (active); in test [6] (setting [8]), 99% (active); in test [6] (at 50.0 µM) it was 99.5% (active).
Take `Cn1c(-c2ccc(/C=N/NC(=S)N/N=C/c3ccc(-c4c[n+]5ccsc5n4C)cc3)cc2)c[n+]2ccsc12`: the growth inhibition in test [1] (setting [7]) is 72% (active); in test [1] (setting [8]), 95% (active); in test [1] (at 50.0 µM), 88.6% (active); in test [2] (setting [7]), 66%; in test [2] (setting [8]), 98% (active); in test [2] (at 50.0 µM), 91.2% (active). Moreover, the growth inhibition in test [3] (setting [7]) was 73% (active); in test [3] (setting [8]) it was 98% (active); in test [3] (at 50.0 µM) it was 91.4% (active); in test [4] (setting [7]), 34%; in test [4] (setting [8]), 91% (active); in test [4] (at 50.0 µM), 86.4% (active). In addition, the growth inhibition is 60% in test [5] (setting [7]); 89% (active) in test [5] (setting [8]); 90.3% (active) in test [5] (at 50.0 µM); 72% (active) in test [6] (setting [7]); 97% (active) in test [6] (setting [8]); 88% (active) in test [6] (at 50.0 µM).
Turning to `C[n+]1cccc2c1-c1ccccc1C2=O`, the growth inhibition in test [1] (setting [7]) was 6%; in test [1] (setting [8]) it was 22%; in test [1] (at 50.0 µM), -2.25%; in test [2] (setting [7]), -1%; in test [2] (setting [8]), 22%; in test [2] (at 50.0 µM), 1.6%. Besides, the growth inhibition is 3% in test [3] (setting [7]); 8% in test [3] (setting [8]); 8.15% in test [3] (at 50.0 µM); -3% in test [4] (setting [7]); 1% in test [4] (setting [8]); 39.5% in test [4] (at 50.0 µM). Also, the growth inhibition in test [5] (setting [7]) was -2%; in test [5] (setting [8]), 9%; in test [5] (at 50.0 µM) it was 11.1%; in test [6] (setting [7]), 2%; in test [6] (setting [8]), 28%; in test [6] (at 50.0 µM), 16.1%.
For `Cc1[nH]c(=O)[nH]c(=O)c1CN(C)Cc1cc(Cl)cc(Cl)c1O`, the growth inhibition in test [1] (setting [7]) was -4%; in test [1] (setting [8]), 70% (active); in test [1] (at 50.0 µM), 53.1%; in test [2] (setting [7]), -8%; in test [2] (setting [8]), 55%; in test [2] (at 50.0 µM) it was 26.9%. The growth inhibition in test [3] (setting [7]) was 0%; in test [3] (setting [8]), 95% (active); in test [3] (at 50.0 µM), 77.4% (active); in test [4] (setting [7]) it was -3%; in test [4] (setting [8]) it was 43%; in test [4] (at 50.0 µM), 22%. Further, the growth inhibition is -8% in test [5] (setting [7]); 46% in test [5] (setting [8]); 30.1% in test [5] (at 50.0 µM); -3% in test [6] (setting [7]); 82% (active) in test [6] (setting [8]); 77.5% (active) in test [6] (at 50.0 µM).
Regarding `CCOC(=O)c1cc(Cl)nc2ccc(OC)cc12`, the growth inhibition in test [1] (setting [7]) was -3%; in test [1] (setting [8]), -30%; in test [1] (at 50.0 µM), 0.05%; in test [2] (setting [7]), -3%; in test [2] (setting [8]), -30%; in test [2] (at 50.0 µM), 9.35%. In addition, the growth inhibition in test [3] (setting [7]) is -4%; in test [3] (setting [8]) it was -31%; in test [3] (at 50.0 µM), 20.3%; in test [4] (setting [7]), 0%; in test [4] (setting [8]), -41%; in test [4] (at 50.0 µM) it was 40.9%. For the same compound, the growth inhibition in test [5] (setting [7]) is 6%; in test [5] (setting [8]) it was -12%; in test [5] (at 50.0 µM), 49.4%; in test [6] (setting [7]), -2%; in test [6] (setting [8]) it was -25%; in test [6] (at 50.0 µM), 15.4%.

The values are drawn from PubChem BioAssay (NCI).
